Measurements: PubChem BioAssay AID624168 (Sanford-Burnham Center for Chemical Genomics, 2012)
In all, about 360,000 compounds went through this assay and about 800 (0.22%) were called active. The full list was thinned out, with actives kept by preference. Values without a mark were called inactive.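 The calls were made as follows: active = activation of at least 8% versus controls, or a plate z-score of at least 8; inactive = the rest.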

Test: compounds raising alpha-dystroglycan glycosylation – uHTS, Pro5-aDG cells, AlphaScreen, primary screen (AID 624168);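 also: Pro5 are CHO cells carrying HIG-tagged alpha-DG that lacks glycosylation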
Conditions: alpha-DG glycosylation AlphaScreen (IIH6), at 10 µM, hits give high values; 0% Pro5, 100% B10-LARGE cell signal unless noted
With `CNCC(O)c1cc(F)c(OCc2ccccc2)c(OCc2ccccc2)c1F` (stereo not given) the activation was 7.7% (active).
`Cc1nc2ccccn2c1P(=S)(N1CCCCC1)N1CCCCC1` showed an activation of -0.2% [setting not given].
For `Cc1ccc(C2CN(C)CC2C(=O)c2ccc(F)cc2)cc1` (stereo not given), the activation was 0% [setting not given].
With `COC(=O)C1=C(c2ccc(F)cc2OCc2ccccc2)C[C@@H]2CC[C@H]1N2C(=O)NCc1ccc(Cl)cc1` the activation was 0.6%.
`COc1cc(C(=O)N2Cc3ccc(Br)cc3-n3nncc3C2)cc(OC)c1OC` showed an activation of -0.2%.
